Data published in PubChem BioAssay AID720690 (Broad Institute, 2013).
Measured potencies and affinities stand elsewhere. Active and inactive are the calls of the source.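 How the source made its calls: active means every repeat run showing a signal drop whose fitted half-maximal concentration is at most twice the top tested concentration; inconclusive means repeat runs disagree, or flat partial drop, or poor fit; inactive means the rest.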

Test: general mammalian cell viability loss – activator set, cherry-pick, cytotoxicity control for miR-122 modulator project, dose response (AID 720690)
Details: HEK293T viability, CellTiter-Glo luminescence, 48 h; series mostly up to 26 µM

With COc1ccc(C#Cc2ccc([C@@H]3[C@@H](CO)N4CCCCN(C(=O)Nc5ccccc5)C[C@H]34)cc2)cc1 as the molecule, how does the outcome read?
Its outcome is “inactive”.

For CC1(C)CC(=O)c2cnc(NC(=O)c3ccco3)nc2C1, which outcome is on record?
Its outcome is “inactive”.

For COc1ccccc1NC(=O)Nc1ccc2c(c1)C(=O)N(C)[C@H]1CC[C@H](CC(=O)Nc3ccc4c(c3)COC4)O[C@@H]1CO2, which outcome is on record?
The outcome was “inactive”.

Which outcome does the source give for Cc1nn(C)cc1NC(=O)C[C@H]1CC[C@@H]2[C@H](COc3ccc(NC(=O)Nc4cccc(Cl)c4)cc3C(=O)N2C)O1 here?
Its outcome is “inactive”.

Which outcome does the source give for CN1C[C@H]2[C@@H](c3ccccc31)[C@@H](CO)N2C(=O)C1CCOCC1 here?
The outcome was “inactive”.

With CO[C@@H]1CN(C)C(=O)c2ccc(NS(=O)(=O)c3ccc(C)cc3)cc2OC[C@@H](C)N(C(=O)NC(C)C)C[C@H]1C as the molecule, how does the outcome read?
The outcome was “inactive”.

For C[C@H](CO)N1C[C@H](C)[C@@H](CN(C)Cc2ccc(-c3ccccc3)cc2)Oc2ncc(C#CCN(C)C)cc2C1=O, which outcome is on record?
Its outcome is “inactive”.

Which outcome does the source give for CN1C(=O)c2cc(NC(=O)c3cccs3)ccc2OC[C@H]2O[C@H](CC(=O)NCC(F)(F)F)CC[C@H]21 here?
Its outcome is “inactive”.

With CN1C(=O)c2cc(NC(=O)Cc3ccccc3)ccc2OC[C@H]2O[C@@H](CC(=O)NC3CCC3)CC[C@@H]21 as the molecule, how does the outcome read?
The outcome was “inactive”.

Which outcome does the source give for CN1C(=O)c2cc(NC(=O)Cc3ccccc3)ccc2OC[C@H]2O[C@@H](CC(=O)NC3CCC3)CC[C@H]21 here?
Its outcome is “inactive”.

With CO[C@@H]1CN(C)C(=O)c2cc(NC(=O)c3cccc(Oc4ccccc4)c3)ccc2OC[C@H](C)NC[C@@H]1C as the molecule, how does the outcome read?
The outcome was “inactive”.

With CCCNC(=O)Nc1ccc2c(c1)OC[C@@H](C)N(CCC)C[C@H](C)[C@H](OC)CN(C)C2=O as the molecule, how does the outcome read?
Its outcome is “inactive”.
